BAZ2B inh – BAZ2B (human) inhibition. Q9UIF8. AlphaScreen BAZ2B-H3K14Ac peptide displacement. Potency, µM (top dose mostly 114 µM), hits mostly inhibitors. 360,000 compounds, 4.4% hits. AID 504333; note: nearly all actives have a fitted effect of over 60% in size
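Protein-peptide AlphaScreen: BAZ2B 50 nM, b-H3K14Ac 50 nM, 1x PBS pH 7.4 + 0.01% Tween-20. Preincubation 30 min RT; cpd 30 min RT (top 110 uM); beads 20 min RT, light-protected.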
Sfp inh – blocks B. subtilis Sfp PPTase activity. 310,000 compounds, 3.5% hits. Biochemical Sfp PPTase activity, qHTS. AID 1490. Potency, µM, actives largely listed as inhibitors. Q9F4F7;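 note: the enzyme is Sfp with the accession as filed and its product quenches rhodamine fluorescence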
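Sfp 15 nM + cpd, 15 min RT; start w/ rhodamine-CoA 5 uM, BHQ-2-YbbR 12.5 uM (final); 50 mM Hepes pH 7.6, 10 mM MgCl2, 0.01% NP-40, 0.01% BSA; read 525/598 nm at 0 and 30 min.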
HP1b chromo inh – blocks HP1-beta chromodomain binding to methylated histone tails | AlphaScreen HP1-beta / biotin-H3K9me3 peptide binding | 390,000 compounds, 0.56% hits | AID 540317 | Potency, µM (series often up to 114 µM), hits mostly inhibitors; note: nearly all actives have a fitted effect of over 70% in size
Target sequence (P83916 whole entry, looked up): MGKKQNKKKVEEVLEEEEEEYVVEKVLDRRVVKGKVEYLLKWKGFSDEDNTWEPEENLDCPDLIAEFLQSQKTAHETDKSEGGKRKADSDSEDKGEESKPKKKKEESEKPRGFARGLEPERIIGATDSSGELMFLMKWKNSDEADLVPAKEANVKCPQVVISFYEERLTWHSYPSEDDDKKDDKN
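Compound inhibition of the preformed complex between 50 nM HP1-beta and 50 nM biotinylated H3K9me3 peptide was read by AlphaScreen. Buffer was PBS pH 7.4 with 0.01% Tween-20. Incubations ran 30 min at room temperature, with 10 ug/mL donor/acceptor beads.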
JMJD2A Tudor – JMJD2A Tudor domain (human) inhibition; O75164; 390,000 compounds, 4.4% hits; AlphaScreen JMJD2A-Tudor / H3K4me3 peptide binding; Potency, µM (series often up to 114 µM), usual class: inhibitors; note: nearly all actives have a fitted effect of over 50% in size
G9a inh – blocks human histone lysine methyltransferase G9a | Potency, µM (series often up to 102 µM), hits mostly inhibitors | 350,000 compounds, 8.8% hits | G9a H3K9 monomethylation, AlphaScreen, 2 h | Q96KQ7; note: nearly all actives have a fitted effect of over 75% in size
Target sequence (Q96KQ7 913-1193 limits assumed): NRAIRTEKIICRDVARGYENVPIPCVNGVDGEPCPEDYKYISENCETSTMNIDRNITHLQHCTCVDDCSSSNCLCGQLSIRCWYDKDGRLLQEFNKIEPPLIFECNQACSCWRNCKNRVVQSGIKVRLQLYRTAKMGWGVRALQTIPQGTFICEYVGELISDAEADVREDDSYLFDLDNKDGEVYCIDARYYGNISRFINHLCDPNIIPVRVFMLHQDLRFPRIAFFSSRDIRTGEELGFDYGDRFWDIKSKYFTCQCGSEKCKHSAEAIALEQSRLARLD
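G9a (20 nM) was preincubated 15 min with compound, then reacted 2 h at room temperature with 500 nM biotin-H3K9 peptide and 20 µM SAM. Monomethyl-H3K9 detected by AlphaScreen using anti-H3K9me1 antibody.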
Of the large screens only hits and unclear results are named; the others gave an inactive call; ! = a repeat was not active. A selection: hits, their analogues and other compounds. The true share with any hit is near 12%. Calls come from the whole dose curve; as a rule, active = well fitted curve in the direction sought with a large enough effect; inconclusive = small, poorly fitted or top-dose-only effect, or another doubt; inactive = no such curve, though single readings can be large; an effect the other way counts as inactive or inconclusive.

Cc1[nH]n(-c2ccccc2)c(=O)c1C(C[N+](=O)[O-])c1ccc(Br)cc1 (configuration not stated)	BAZ2B inh inconclusive, JMJD2A Tudor inconclusive, G9a inh 40µM
Cc1cc(C)nc(CCNC(=O)c2cc(COc3c(C)cccc3C)on2)n1	none
Cc1ccc(NC2=CC(c3ccccc3F)N(c3ccc(C)cc3)C2=O)cc1 (configuration not stated)	BAZ2B inh inconclusive, G9a inh inconclusive (no result: Sfp inh)
Cc1nc(-c2ccc(O)c(O)c2)cs1	Sfp inh 56µM, HP1b chromo inh inconclusive, JMJD2A Tudor 4µM, G9a inh 1.4µM
N=C1/C(=C\c2ccc(Br)o2)C(=O)N=C2SC(CC(=O)N3CCOCC3)=NN12	BAZ2B inh 50µM, JMJD2A Tudor 89µM
COc1cc(Cl)ccc1OCc1cc(C(=O)NCc2cc(C(C)C)no2)no1	none (no result: G9a inh)
Cc1ccc(OCCCC(=O)NCc2ccco2)c(C)c1	BAZ2B inh inconclusive, G9a inh inconclusive (no result: HP1b chromo inh, JMJD2A Tudor)
CC(=O)N1CC(C)Oc2ccc(S(=O)(=O)Nc3ccc(Cl)cn3)cc21 (configuration not stated)	none
CCCNC(=O)Cn1nc(-c2ccc(C)cc2)c2cnc3ccc(CC)cc3c21	none (no result: Sfp inh)
S=C(NC1CCCCC1)N1CCn2cccc2C1c1ccncc1 (configuration not stated)	BAZ2B inh 50µM, G9a inh inconclusive
CC(C)c1ccc(NC(=S)Nc2cccc3ccccc23)cc1	BAZ2B inh inconclusive, JMJD2A Tudor inconclusive, G9a inh inconclusive
N=c1n(CCN2CCCC2)c2ccccc2n1CC(O)c1ccco1 (configuration not stated)	BAZ2B inh inconclusive, G9a inh inconclusive
O=C(Cc1ccccc1)Nc1nnc(-c2ccco2)o1	BAZ2B inh 28µM, JMJD2A Tudor 45µM
O=C(/C=C/c1ccccc1)Nc1nc2n(n1)C(c1ccc(F)cc1)C=C(c1ccccc1)N2 (configuration not stated)	G9a inh inconclusive (no result: Sfp inh)
CCOC(=O)c1nc2sc(C)c(C)c2c(=O)[nH]1	JMJD2A Tudor inconclusive
CCN1C(=O)c2ccccc2S(=O)c2ccc(C(=O)N3CCN(c4ccccc4OC)CC3)cc21 (configuration not stated)	none (no result: Sfp inh)
C/C(=N\NS(=O)(=O)c1ccc(C)c([N+](=O)[O-])c1)c1ccc2c(c1)OCO2	G9a inh 44.7µM
O=C(CSc1ccccc1C(=O)O)c1ccc([N+](=O)[O-])cc1	BAZ2B inh inconclusive, HP1b chromo inh inconclusive, JMJD2A Tudor 20µM, G9a inh 20µM
C=CCn1c(C(C)NC(=O)c2ccccc2)n[nH]c1=S (configuration not stated)	JMJD2A Tudor 10µM (no result: G9a inh)
O=S(=O)(c1ccccc1)N1CCC2(CCCN(c3ncccn3)C2)CC1	none (no result: BAZ2B inh, HP1b chromo inh, JMJD2A Tudor)
CCOc1ccccc1C(=O)NCC(=O)NCC1CCCCC1	none
CCCCCOP(=O)(OCCCCC)C1(NS(=O)(=O)c2ccccc2)C=CC(=O)c2ccccc21 (configuration not stated)	HP1b chromo inh inconclusive, G9a inh 8.9µM
C=CCSc1nc2ccccc2n2cnnc12	none
Cc1csc(N/N=C\c2cccnc2)n1	Sfp inh 56µM, G9a inh 45µM (no result: BAZ2B inh)
Cn1c(C(C#N)C2=C(Cl)C(=O)N(c3ccccc3)C2=O)nc2ccccc21 (configuration not stated)	BAZ2B inh 8.9µM, Sfp inh inconclusive, G9a inh 14µM (no result: HP1b chromo inh, JMJD2A Tudor)
CC(C)c1ccc(NC2CCCN(C(=O)CC3CCCC3)C2)cc1 (configuration not stated)	BAZ2B inh inconclusive
CCOc1ccccc1C(=O)NCC(=O)NCC(c1ccco1)N1CCCCC1 (configuration not stated)	none (no result: Sfp inh)
CC(=O)N1CCC2(CC1)CN(c1cccc(-c3ccccc3)c1)C2	Sfp inh inconclusive (no result: BAZ2B inh, HP1b chromo inh, JMJD2A Tudor)
COc1ccc(C(=O)/C=C/c2ccc(OC)c(O)c2)c(F)c1	Sfp inh 50.1µM, G9a inh inconclusive
CN(c1ccccc1)S(=O)(=O)c1ccc(C(=O)Nc2nnc(C3=COCCO3)o2)cc1	BAZ2B inh 79.4µM, G9a inh 35.5µM
CNC(=S)Nc1ccc(C(N)=O)cc1	Sfp inh 79µM (no result: G9a inh)
Cc1c(C(=O)NCc2c(F)cc(F)cc2F)oc2ccc(S(=O)(=O)N3CCOCC3)cc12	JMJD2A Tudor 22µM
O=C(COc1ccc(Cl)cc1Cl)NCc1ccco1	G9a inh 56µM
Cc1ccccc1NC(=O)Cn1cc(S(=O)(=O)c2ccccc2)c(=O)c2ccccc21	BAZ2B inh inconclusive, G9a inh inconclusive (no result: Sfp inh)
NC(=O)CSc1nnc(-c2ccc(S(=O)(=O)N3CCCC3)cc2)o1	G9a inh 11µM
Cc1cccc(C)c1NC(=O)CCCSc1nnc(-c2ccco2)o1	none
CCc1c(C)nc2ccc(Br)cc2c1SCCC#N	JMJD2A Tudor inconclusive
COc1ccc(S(=O)(=O)Nc2ccc(S(=O)(=O)Nc3nccs3)cc2)cc1	G9a inh 50µM
Cc1cc(NS(=O)(=O)c2ccc(NC(=O)COc3ccc(Cl)cc3)cc2)nc(C)n1	G9a inh inconclusive (no result: Sfp inh)
O=C(NCc1ccco1)c1ccc2c(c1)N(Cc1ccccc1F)C(=O)c1ccccc1S2=O (configuration not stated)	BAZ2B inh inconclusive (no result: Sfp inh)
O=C(CSc1nccc(=O)[nH]1)c1c[nH]c2ccccc12	none (no result: G9a inh)
COc1ccc(C(=O)/C=C/c2ccc(O)cc2)c(O)c1C/C=C(\C)CCC=C(C)C	JMJD2A Tudor 28.2µM (no result: BAZ2B inh, Sfp inh, G9a inh)
C=CCNC(=O)c1cc(Cl)ccn1	none
COc1ccc(NC(=O)CN2CCN(CC(=O)Nc3ccccc3F)CC2)c(OC)c1	G9a inh 32µM!
COC(=O)c1ccccc1NC(=O)COC(=O)CSc1nnc(N)s1	G9a inh 28µM
c1cncc(-c2nn3c(Cn4cnc5ccccc54)nnc3s2)c1	HP1b chromo inh inconclusive, JMJD2A Tudor 89µM, G9a inh inconclusive
COc1ccc([N+](=O)[O-])cc1/C=N/Nc1nn[nH]n1	BAZ2B inh inconclusive, G9a inh 45µM

High-throughput results from PubChem BioAssay.
